This passage reports inhibition results from PubChem BioAssay AID1565 (Sanford-Burnham Center for Chemical Genomics, 2009).

The structures appear in SMILES notation. The campaign covered roughly 290,000 compounds. About 3,200 (1.1%) were called active. Rule as the data show it: active = inhibition above about 60%; inactive = the rest. For the sample, actives were picked, then their nearest neighbours and some compounds at random. Peptide text beside a SMILES is read from it.

The target of this assay is Phosphoethanolamine/phosphocholine phosphatase (Homo sapiens) (UniProt Q8TCT1). The experiment in a line: PubChem AID 1565. The note with it: recombinant PHOSPHO1, absorbance phosphatase assay; at 13.3 µM; hits give high values.
Chain of Phosphoethanolamine/phosphocholine phosphatase (Homo sapiens) (Q8TCT1 whole entry, looked up): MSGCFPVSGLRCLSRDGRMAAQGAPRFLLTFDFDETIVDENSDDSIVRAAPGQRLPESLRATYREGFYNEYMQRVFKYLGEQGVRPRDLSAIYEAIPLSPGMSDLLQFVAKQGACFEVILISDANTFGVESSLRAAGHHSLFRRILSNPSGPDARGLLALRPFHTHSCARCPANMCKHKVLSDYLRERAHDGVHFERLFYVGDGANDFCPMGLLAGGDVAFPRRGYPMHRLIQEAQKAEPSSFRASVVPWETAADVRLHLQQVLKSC
For `COc1ccc2c(c1)C(NS(=O)(=O)OCC(Cl)(Cl)Cl)CCC2` (centres undefined), the inhibition is -7.3% (inactive).

For the molecule `CCn1c(SCC(=O)c2ccc3ccccc3c2)nnc1-c1cccs1`, the inhibition was 17.7% (inactive).

As to `O=c1[nH]c(CSc2ncc(-c3ccc(F)cc3)n2Cc2ccco2)nc2ccccc12`, the inhibition was 67.4% (active).

Take `NC(=O)c1c(NC(=O)CSc2nnc(-c3ccco3)n2N)sc2c1CCCC2`: the inhibition was 103% (active).

Turning to `CCc1nnc(NC(=O)CSCc2cc(=O)n3cc(C)sc3n2)s1`, the inhibition was 6.8% (inactive).

Take `O=C(Nc1ccc(Cl)c(Cl)c1)N1CC=C(c2ccccc2)CC1`: the inhibition is 61.1% (active).

Take `O=C(c1cccc(-n2cccc2)c1)N1CCN(S(=O)(=O)c2ccc(F)cc2)CC1`: the inhibition is -102% (inactive).

For `O=C(NCc1ccc(Cl)cc1)c1cc2c(nc3sccn32)s1`, the inhibition was 66.1% (active).

With `Cc1ccc(-n2nc3c(=O)n(C(C)C(=O)NCc4ccc5c(c4)OCO5)nc(C)c3c2C)cc1` (centres undefined), the inhibition was 18.3% (inactive).

Consider `COc1ccc(OCc2nnc3n2N=C(c2ccccc2)C(CC(=O)O)S3)cc1` (centres undefined), for which the inhibition is -69.6% (inactive).

Take `O=C(CNC(=O)c1ccccc1)NCC(=O)OCC(=O)c1ccccc1` (HELM PEPTIDE1{[O=C(c1ccccc1)[*:2]].G.G.[O=C(CO[*:1])c1ccccc1]}$$$$V2.0): the inhibition is 27.8% (inactive).

As for `O=C(NCc1ccc(Cl)cc1)c1cc(=O)nc2sc(-c3ccccc3)nn12`, the inhibition is 19.7% (inactive).

Consider `Oc1ccccc1/C=N/n1c(-c2cccs2)n[nH]c1=S`, for which the inhibition is 106% (active).

Turning to `C=CCn1c(CNS(=O)(=O)c2ccc(Br)cc2)nnc1SC`, the inhibition was 38.1% (inactive).

Consider `CC(C)[C@H](NC(=O)N1CCn2c1nc1ccccc12)C(=O)NC1CC1`, for which the inhibition was 46.9% (inactive).

For `CCOc1ccc(/C(O)=C2\C(=O)C(=O)N(c3ccc(OC)cc3)C2c2ccccc2[N+](=O)[O-])cc1` (centres undefined), the inhibition was 60.8% (active).

Consider `CN(C)S(=O)(=O)c1ccc(C(=O)NCC(C)(C)N2CCOCC2)cc1`, for which the inhibition was 34.7% (inactive).

With `COc1ccccc1C(=O)N1C(CC(=O)Nc2ccccc2C)C(=O)NC2CCCCC21` (centres undefined), the inhibition is 17.1% (inactive).

`CC(C)CCNC(=O)c1ccc2c(Cl)c3c(nc2c1)CCC3`: the inhibition is 23.9% (inactive).

In the case of `Cc1ccc(OCC(=O)NCCCNC(=O)c2ccco2)cc1C`, the inhibition was 16% (inactive).

`NS(=O)(=O)c1ccc(CCNC(=O)Nc2ccc(Cl)cc2)cc1`: the inhibition was 14.1% (inactive).

Regarding `CCOCCCN(C)C1CCN(C(=O)c2oc3ccccc3c2NC(=O)Cc2cccc([N+](=O)[O-])c2)CC1`, the inhibition was 16.9% (inactive).

As to `Nc1ccc(-c2nnc(-c3ccc(-c4ccccc4)cc3)o2)cc1`, the inhibition was 71.5% (active).

Turning to `COc1ccc(C(=O)N2CCCN(C)CC2)c(OC)c1`, the inhibition is -0.8% (inactive).

Take `O=C(NCCCc1ccccc1)C(=O)c1c[nH]c2ccccc12`: the inhibition is 38.2% (inactive).

`Cc1ccc(C)c(NC(=S)NNC(=S)Nc2ccc(C(C)C)cc2)c1`: the inhibition is -6.1% (inactive).

As for `Cc1cc(C)cc(NC(=O)NCc2ccccn2)c1`, the inhibition was 19% (inactive).

Consider `CCOC(=O)c1c(N)sc(C(C)=O)c1C`, for which the inhibition was 33% (inactive).

On to `Cc1ccc(NC(=O)C2CC2c2ccccc2)cc1` (centres undefined), for which the inhibition is 39.5% (inactive).

As to `COc1ccc(CCNC(=O)COC(=O)c2ccc[nH]c2=O)cc1`, the inhibition is 0.3% (inactive).

Turning to `COCc1ccc(CN2CCC(Oc3ccc(C(=O)NCc4ccccn4)cc3)CC2)o1`, the inhibition is 61% (active).

For `Cc1cc(C)n2nc(SCC(N)=O)nc2n1`, the inhibition was 35.9% (inactive).

For the molecule `COc1cccc(CNC(=O)Cn2c(=O)oc3cc(S(=O)(=O)N4CCCCC4)ccc32)c1`, the inhibition is 22.6% (inactive).

In the case of `COc1ccc(CNC(=O)C(C)n2nc(C)c3c(C)n(-c4ccccc4)nc3c2=O)c(OC)c1` (centres undefined), the inhibition was 64.7% (active).

On to `Cc1ccc(CNC(=O)CN2CCN(Cc3ccc(Cl)cc3)C2=O)cc1`, for which the inhibition is 4.8% (inactive).

Regarding `N#CCSc1nc2ccc(N3CCOCC3)cc2c(=O)n1CCc1ccccc1`, the inhibition was 81.7% (active).

`Cc1noc(C)c1CSCC(=O)N(CCC(C)C)c1c(N)n(Cc2ccccc2)c(=O)[nH]c1=O`: the inhibition is 9.8% (inactive).

`O=C(CN1CCN(C/C=C/c2ccccc2)CC1)Nc1ccc(F)cc1F`: the inhibition was 35.8% (inactive).

Take `COc1ccc(S(=O)(=O)NNC(=O)Nc2ccc(C)cc2)c(OC)c1`: the inhibition was 21.8% (inactive).

For `COc1ccc(CN2CCC(n3nccc3NC(=O)CCCc3ccccc3)CC2)cc1C`, the inhibition was 37.7% (inactive).

Regarding `C[N+]1(CCNC(=O)/C=N/O)CCCCC1`, the inhibition is 91.1% (active).

`COc1ccc(OC)c(NC(=O)C2CCCN2S(=O)(=O)c2cccc3nsnc23)c1` (centres undefined): the inhibition was 20.7% (inactive).

As to `COc1cccc(C(=O)Nc2nnc(S(=O)(=O)N(C)c3ccccc3)s2)c1`, the inhibition was 41.2% (inactive).

For `O=C(Cn1ncc2c3ccccc3n(Cc3ccccc3)c2c1=O)NCCCN1CCOCC1`, the inhibition is 57.9% (inactive).

As to `COC(=O)c1sccc1NC(=O)CC1C(=O)NCCN1C(=O)Nc1ccc(F)cc1F` (centres undefined), the inhibition was 31.6% (inactive).

Regarding `CC(C)C[C@H](NC(=O)N1CC(=O)Nc2ccccc21)C(=O)N[C@H](Cc1ccccc1)C(=O)O`, the inhibition was 33.8% (inactive).

For `O=C(CSc1nnc(-c2cccs2)n1Cc1ccccc1)N1CCc2ccccc2C1`, the inhibition was 78.3% (active).

Regarding `O=C(c1cccc(F)c1)N1CCC(O)(c2cccnc2)CC1`, the inhibition is 36.6% (inactive).

`O=S(=O)(Cc1cc(Cl)nc(-c2cccnc2)n1)c1ccccc1`: the inhibition is 17.6% (inactive).

As for `COc1ccc(N(CC(=O)N2CCOCC2)S(=O)(=O)c2ccccc2)cc1Cl`, the inhibition is 12.6% (inactive).

`S=c1[nH]nc(-c2cccs2)n1/N=C/c1cn(-c2ccccc2)nc1-c1ccc(Cl)cc1`: the inhibition is -132% (inactive).

On to `OC(COc1ccc2ccccc2c1)CN1CCOCC1` (centres undefined), for which the inhibition was 8% (inactive).

On to `Cc1cc(C(=O)CSc2nc(N)cc(=O)[nH]2)c(C)n1Cc1ccco1`, for which the inhibition is 14.9% (inactive).

In the case of `CCCNC(=O)C(=O)Nc1cc2c3c(c1)CCC(=O)N3CCC2`, the inhibition is 54.7% (inactive).

Consider `Cc1nn(CC(=O)NCCc2ccccc2)c(=O)c2cc3occc3n12`, for which the inhibition is -36.2% (inactive).

`COc1ccc(C(=O)NNC(=S)NC(=O)c2ccccc2)cc1`: the inhibition was 19.1% (inactive).

On to `Cc1ccc(NC(=O)N2CCC(O)(c3cccnc3)CC2)cc1`, for which the inhibition was 1% (inactive).

For `O=C(Nc1ccccc1)N1CCN(C(=O)Nc2ccccc2)CC1`, the inhibition was 15.9% (inactive).

For `Cc1ccc(-n2c(C)cc(/C=N/Nc3ccc([N+](=O)[O-])cn3)c2C)c(C)c1`, the inhibition was 98.7% (active).

For the molecule `COc1cc(Cl)c(C)cc1NC(=O)CSc1nnc(-c2cccnc2)n1Cc1ccco1`, the inhibition is 28.9% (inactive).

On to `O=C(CSc1nnc(-c2cccnc2)n1CCc1ccccc1)NCc1ccccc1`, for which the inhibition is 1.5% (inactive).

Turning to `COc1cccc(NCCC(=O)c2cccc([N+](=O)[O-])c2)c1`, the inhibition was 22.6% (inactive).

Regarding `Cc1ccc(-c2csc3nnc(SCC(=O)NCc4ccco4)n23)cc1`, the inhibition is 17.6% (inactive).

Consider `CN(C(=O)CCN1C(=O)/C(=C/c2ccccc2F)SC1=S)C1CCS(=O)(=O)C1` (centres undefined), for which the inhibition is 52.6% (inactive).

With `Cc1c(CCC(=O)N[C@@H](CC(C)C)C(=O)O)c(=O)oc2c(C)c3oc4c(c3cc12)CCCC4`, the inhibition was 31.6% (inactive).

As for `CCc1ccc(NC2Nc3cc(C)nn3S2)cc1` (centres undefined), the inhibition was -1% (inactive).

Regarding `CCCCSc1nnc(-c2ccc(C)cc2)o1`, the inhibition was 1.3% (inactive).

In the case of `CC(Oc1ccc2ccccc2c1)C(=O)NNC(=S)NC(=O)c1ccco1` (centres undefined), the inhibition was 96.9% (active).

`Cc1ccc2[nH]c(=O)c(CC(=O)O)c(-c3ccccc3)c2c1`: the inhibition is 7.8% (inactive).

On to `CCOc1ccc(C(=O)COC(=O)c2ccc(-n3cnnn3)cc2)cc1`, for which the inhibition was 13.7% (inactive).

Regarding `CCOc1ccc(C(C)=O)cc1CSc1nnc(-c2ccncc2)n1CCOC`, the inhibition was -31.5% (inactive).

As to `O=C(Nc1ccncc1)c1ccc([N+](=O)[O-])cc1Cl`, the inhibition was 15.6% (inactive).

Turning to `O=C(CSc1nnc2c(n1)[nH]c1ccccc12)NC1CCCCC1`, the inhibition was 3.6% (inactive).

Take `Cc1ccc(CC2C(=O)N(c3ccc(F)cc3)C(=O)C2C)cc1` (centres undefined): the inhibition was -2.6% (inactive).

Regarding `CCCOc1cccc(C(=O)Nc2ccccc2C(=O)N2CCN(C)CC2)c1`, the inhibition was 24% (inactive).

`C=CCn1c(CNC(=O)c2ccco2)nnc1SCC(=O)c1ccc(OC)cc1`: the inhibition is 32.2% (inactive).

Consider `Clc1c(OCCCn2ccnc2)ccc2ccccc12`, for which the inhibition was 13.9% (inactive).

On to `COC(=O)[C@@H]1CC(O)CN1C(=O)C12CC3CC(CC(C3)C1)C2` (some centres undefined), for which the inhibition is 24.2% (inactive).

`COC(=O)c1ccc(CN2CCCC(C(=O)Nc3cccc(-n4cnnn4)c3)C2)cc1` (centres undefined): the inhibition was 22.6% (inactive).

For `N#Cc1ccccc1S(=O)(=O)N1CCN(C(=O)c2cc(-c3ccccc3)nn2-c2ccccc2)CC1`, the inhibition is 14.5% (inactive).

With `CNC(=O)C1CCN(S(=O)(=O)c2c(C)noc2/C=C/c2cccc(C)c2)CC1`, the inhibition is 34.4% (inactive).

As for `Cc1ccccc1OCCC(=O)OCC(=O)NC(C)c1ccccc1` (centres undefined), the inhibition is 64.7% (active).

For the molecule `COc1ccccc1C1/C(=C(/O)c2ccc(OC(C)C)cc2)C(=O)C(=O)N1c1cc(C)on1` (centres undefined), the inhibition is -55.7% (inactive).

Take `Cc1ccc(C(=O)Nc2nnc(-c3cccs3)s2)cc1C`: the inhibition is 60.1% (active).

Take `Cc1c(Cl)cnc(NC(=O)COC(=O)c2ccc(S(=O)(=O)NCc3ccco3)cc2)c1Cl`: the inhibition was -11.7% (inactive).

As to `COCC1CCN(C(=O)c2ccc3oc(Cc4ccccc4)nc3c2)C1` (centres undefined), the inhibition was 27.6% (inactive).

For `CCCCn1c(SCc2ncc(-c3ccccc3)o2)nc2cc(S(N)(=O)=O)ccc21`, the inhibition is 75.4% (active).

With `Cc1ccc(C(=O)Oc2coc(CSc3nnc(NC(=O)c4cccs4)s3)cc2=O)cc1C`, the inhibition is -10.5% (inactive).

`Cn1c(SCC(=O)c2cccs2)nnc1-c1ccco1`: the inhibition was 64.6% (active).

Regarding `Cc1nn(C)c(C)c1C(C)NC(=O)c1ccc(OC2CCN(Cc3ccccn3)CC2)cc1` (centres undefined), the inhibition is 18.5% (inactive).

As to `COc1ccc(-n2nc(C(=O)NCC(=O)N3CCCCCC3)c3ccccc3c2=O)cc1Cl`, the inhibition was 36% (inactive).

As for `COc1ccc(Cc2nnc(SCC(=O)c3cccc([N+](=O)[O-])c3)n2C)cc1`, the inhibition is 76.3% (active).

On to `CC(=O)N1CCC(C(=O)OCc2ccc(Cl)cc2)(c2ccccc2)CC1`, for which the inhibition is 40% (inactive).

As to `CC(=O)OCc1cc2cc(C)ccc2[nH]c1=O`, the inhibition is -4.1% (inactive).
